From the supplement of paper PMC6555819

Test system: VDR:RXRa (NR concentration 270 nM, RXRa partner concentration 90 nM)
Assay: PBM binding z-score (relative to random genomic background probes); higher = stronger binding; sequences stand for … in GC…GCGATTGACAGCGTAGAATGAAGG
Procedure: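 Protein-binding microarray (Agilent 4x180K custom design, double-stranded 60-nt probes: 5' GC cap, 34-nt variable region, 24-nt constant primer region; full probe sequence given). Purified or IVT nuclear receptor:RXRα heterodimers (3:1 NR:RXRα, mostly 270:90 nM) or homodimers were incubated for 1 h in PBS with 2% milk and no ligand, then detected with Alexa488 antibodies. Fluorescence from o1-orientation probes (~5 replicates averaged) was converted to z-scores against 500 random hg19 background probes. Variable regions are seed direct-repeat (DR0–DR5) sites, all their single-nucleotide variants and half-site ablations.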

With TCTATTAGTTGAAGGACAACCGACGAGTCCGTTT as the sequence, how does the PBM binding z-score read?
The PBM binding z-score was 1.23.

Which PBM binding z-score does the source give for TGGCCTAGGTCATTCAGGGGCCAGTATAGAAAGC here?
The PBM binding z-score was 2.79.

TTTTGTAGATCAATAGAGGTTAAGAAAGTGCGCT was tested. Which PBM binding z-score did it give?
The PBM binding z-score was 2.09.

How did the PBM binding z-score turn out when CGTCCAAGGCCATAGGAGGTCAGTGAAGACAGAT was run?
Its PBM binding z-score is 2.71.

Which PBM binding z-score does the source give for CGTCCAAGGTCAGAGAGCTCAGTGAATGCCGAGT here?
Its PBM binding z-score is 2.76.

Which PBM binding z-score does the source give for CCTCGGAGGACAGAAGGCCAGAGCTGTCCGCTTT here?
The PBM binding z-score was -0.762.

AGTCAAAGTTTAGGACGAGGTAACGTAAAGCACG was tested. Which PBM binding z-score did it give?
The PBM binding z-score was 0.00949.

With CAAACTGGGTCACGAAAGGTCAAAGTCGAATGAC as the sequence, how does the PBM binding z-score read?
Its PBM binding z-score is 6.96.

Which PBM binding z-score does the source give for ACTAGTTAGTCAGCTGAGGTCACACACAATTCGG here?
The PBM binding z-score was 4.19.

For TAGCCTAGGTCATGGGCCAGTATTCCACGCGAAC, which PBM binding z-score is on record?
Its PBM binding z-score is 2.09.

Which PBM binding z-score does the source give for TCGAGTAGGTTAGGAGCATTCAGAATGGCGTCGA here?
Its PBM binding z-score is -0.474.

AATTCAGGGTCATCGTAGGCCAGAGTACGCACAG was tested. Which PBM binding z-score did it give?
The PBM binding z-score was 5.7.

Which PBM binding z-score does the source give for ATCTCTAGGTACAGATAGTTCAGTGAATGCAAAT here?
The PBM binding z-score was 1.18.

Which PBM binding z-score does the source give for TCTTGTAGATCAAAGGTTAAGAGAGCCGAAGCCT here?
The PBM binding z-score was 1.29.

For AGTCAAAGTTCATCTCGGTAACGTAAGATATGCT, which PBM binding z-score is on record?
Its PBM binding z-score is 4.8.

For TCTTGTAGATCACTAGAGGTTAAGAAAGTGCGCT, which PBM binding z-score is on record?
Its PBM binding z-score is 2.06.

For TGTCAAAGTTCAAAGTTAACGTAAGTATCCACAC, which PBM binding z-score is on record?
Its PBM binding z-score is 4.57.

How did the PBM binding z-score turn out when TCTTGTAGATCAACAGGAGGTTAAGACAGATCGA was run?
The PBM binding z-score was 0.563.

How did the PBM binding z-score turn out when CAAACTAGGTCACGAAAGGACAAAGTCGAATGAC was run?
Its PBM binding z-score is 4.23.

For CGTAGCAGGCCAATCTGGGTCACTCAAGGCTTGA, which PBM binding z-score is on record?
The PBM binding z-score was 0.309.

For TCATGTAGATCAACAGGAGGTTAAGAAAGATCGA, which PBM binding z-score is on record?
Its PBM binding z-score is 0.591.

With ATCTCTAGGTAACAAGTGCAGTGAAAGAGAGGAC as the sequence, how does the PBM binding z-score read?
Its PBM binding z-score is 0.287.

With AAAGACAGGTGATGAAGGTAACTCAGGCTATCAT as the sequence, how does the PBM binding z-score read?
The PBM binding z-score was 0.521.

With TCTGGGAGGACACGAAGGTCAGAGCTTTCCAGAG as the sequence, how does the PBM binding z-score read?
The PBM binding z-score was 2.18.

With TAGCCTAGGTAATTGGGCCAGTATAGTACGCATC as the sequence, how does the PBM binding z-score read?
The PBM binding z-score was -0.627.

With CCTATAAGTTGACCATAAGGGCAACCGAAGCTCG as the sequence, how does the PBM binding z-score read?
The PBM binding z-score was 1.06.

How did the PBM binding z-score turn out when GCTTTTAGTTGAAAGGGCAACCGAATGATTCTCG was run?
The PBM binding z-score was 0.313.

How did the PBM binding z-score turn out when ATATCTAGGTTAGCTGGGGTCATTCAGACTAGGC was run?
Its PBM binding z-score is 6.03.

How did the PBM binding z-score turn out when CGAACTAGGTCATTGACAGGCCAGTGAATAGTAA was run?
Its PBM binding z-score is 1.88.

TCGTATAGGTAAAGGTGAAAGTCGAACGATATGA was tested. Which PBM binding z-score did it give?
Its PBM binding z-score is 0.788.

With CGAACTAGGTCAAGGACAGTGCATCTCCGCACGC as the sequence, how does the PBM binding z-score read?
Its PBM binding z-score is 2.39.

With TCTTGTAGATCAACAGGAGGTTAAGGAAGATCGA as the sequence, how does the PBM binding z-score read?
Its PBM binding z-score is 0.488.

How did the PBM binding z-score turn out when ACTAGCAGGCCAAGTTGGGGTCACTCAAACAAAG was run?
Its PBM binding z-score is 4.77.

Which PBM binding z-score does the source give for CAGCCGAGGTCAGGGCCAGTATAGGAGGAACGTT here?
The PBM binding z-score was 3.64.

How did the PBM binding z-score turn out when AGAATGAGATTATACGTAGATCAGGGAAGAAAGT was run?
Its PBM binding z-score is -0.367.

Which PBM binding z-score does the source give for CCGGCTGGGGCATAAGGTTACCATAAGCCAGCCC here?
Its PBM binding z-score is -0.119.

Which PBM binding z-score does the source give for ATCTCTAGGTTACAAGTTCAGTGAAAGAGAGGAC here?
Its PBM binding z-score is 2.7.

Which PBM binding z-score does the source give for CGTCAAAGTTCAACTATGGTAACGTAAAGCACGC here?
Its PBM binding z-score is 4.35.

How did the PBM binding z-score turn out when CAAACTAAGTCAAAGGTCAAAGTCGAGCCAACCA was run?
The PBM binding z-score was 5.35.

How did the PBM binding z-score turn out when CCTACTGGCCCACGAAAGGTCATTGATTCAGTGA was run?
Its PBM binding z-score is 3.74.
